Hits are enriched below; roughly 5.3% of the tested compounds scored in any of these assays.
Tau fibril ThT – qHTS for Inhibitors of Tau Fibril Formation, Thioflavin T Binding; Microtubule-associated protein tau (Homo sapiens), P10636; recombinant tau K18 P301L, heparin-induced fibrillization, ThT fluorescence; 270,000 tested, 2.1% active; AID 1460, 2008; Potency, µM (highest dose often 57.4 µM), for inactives: at the top dose activity, negative = inhibition, usual class: inhibitors; also: potency is read from the fitted curve at half-maximal effect; nearly all actives have a fitted effect of over 55% in size
Target sequence (P10636 561-689 P618L limits assumed): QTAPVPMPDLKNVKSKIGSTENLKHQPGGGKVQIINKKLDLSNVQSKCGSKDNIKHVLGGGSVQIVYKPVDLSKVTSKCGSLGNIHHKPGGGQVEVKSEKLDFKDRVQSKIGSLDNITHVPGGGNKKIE
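Heparin-induced fibrillization of the P301L-mutant K18 repeat-domain fragment of human tau was followed by ThT binding in quantitative high-throughput format.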
Tau fluor cs – Counterscreen qHTS for Inhibitors of Tau Fibril Formation, Fluorescence Polarization | Potency, µM (titrated, usually from 57.7 µM), inactives show top-dose activity change, negative = decrease | tau K18 P301L (four-repeat tau fragment) Alexa594 fluorescence, heparin fibrillization | 280,000 tested, 0.93% active | AID 1463, 2008; also: potency is read from the fitted curve at half-maximal effect; nearly all actives have a fitted effect of over 55% in size
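Human K18 P301L tau (15 uM unlabeled plus 0.24 uM Alexa 594-labeled, final) in 100 mM sodium acetate pH 7 was mixed with compound and 20 uM heparin and incubated 6 hr at 37 C.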
Sfp inh – qHTS Assay for Inhibitors of Bacillus subtilis Sfp phosphopantetheinyl transferase (PPTase); 4'-phosphopantetheinyl transferase ffp (Bacillus subtilis), Q9F4F7; Biochemical Sfp PPTase activity, qHTS; Potency, µM, for inactives: largest response in the series, negative = inhibition, hits mostly inhibitors; 310,000 tested, 3.5% active; AID 1490, 2009;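 also: the enzyme is Sfp with the accession as filed and its product quenches rhodamine fluorescence; potency is read from the fitted curve at half-maximal effect; 0% = enzyme reaction without inhibitor and -100% = no enzyme wells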
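Sfp 15 nM + cpd, 15 min RT; start w/ rhodamine-CoA 5 uM, BHQ-2-YbbR 12.5 uM (final); 50 mM Hepes pH 7.6, 10 mM MgCl2, 0.01% NP-40, 0.01% BSA; read 525/598 nm at 0 and 30 min.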
JMJD2E inh – qHTS Assay for Inhibitors of Human Jumonji Domain Containing 2E (JMJD2E). JMJD2E catalytic domain, FDH-coupled NADH fluorescence (FDH is formaldehyde dehydrogenase). 230,000 tested, 1.6% active. AID 2147, 2009. Potency, µM (series often up to 57.1 µM), without a hit: at the highest dose activity change, negative = inhibition, hits mostly inhibitors. Lysine-specific demethylase 4E (Homo sapiens), B2RXH2; active = well fitted inhibition curve with a large enough effect, not every such curve was filed as active; inconclusive = small, poorly fitted or top-dose-only effect, or another doubt; inactive = no such curve, though single readings can be large or run the other way;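 also: potency is read from the fitted curve at half-maximal effect; 0% = wells with enzyme and -100% = buffer wells without enzyme; nearly all actives have a fitted effect of over 50% in size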
Target sequence (B2RXH2 1-337 limits assumed): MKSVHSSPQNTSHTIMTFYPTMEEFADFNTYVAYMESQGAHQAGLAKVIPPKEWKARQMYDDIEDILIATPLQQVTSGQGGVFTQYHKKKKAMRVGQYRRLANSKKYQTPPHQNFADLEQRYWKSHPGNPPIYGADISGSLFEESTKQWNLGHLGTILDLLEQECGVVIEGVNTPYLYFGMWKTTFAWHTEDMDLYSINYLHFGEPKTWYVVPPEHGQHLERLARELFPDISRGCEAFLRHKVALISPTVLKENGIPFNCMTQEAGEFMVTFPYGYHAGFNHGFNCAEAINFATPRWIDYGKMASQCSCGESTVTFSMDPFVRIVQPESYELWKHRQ
Tau FP inhib – qHTS for Inhibitors of Tau Fibril Formation, Fluorescence Polarization | Potency, µM (series often up to 57.7 µM), for inactives: at the top dose activity, negative = inhibition, hits mostly inhibitors | Microtubule-associated protein tau (Homo sapiens), P10636 | 280,000 tested, 0.39% active | K18 P301L tau heparin fibrillization, Alexa594 FP, 6 h; also: potency is read from the fitted curve at half-maximal effect; nearly all actives have a fitted effect of over 55% in size
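Human tau K18 […] P301L fragment, 15 uM unlabeled plus 0.24 uM Alexa 594-labeled tau (final), with compound and 20 uM heparin in 100 mM sodium acetate pH 7; 6 hr at 37 C, then Alexa 594 FP read.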
FBPA coupling cs – qHTS Assay for Inhibitors of Fructose-1,6-bisphosphate Aldolase from Giardia Lamblia: Coupling assay counterscreen; coupling enzyme system counterscreen, AmpLite Red fluorescence; activity change, negative = inhibition, % at 58.2 µM, hits read low; 290,000 tested, 0.67% active; in the data active = activity change below about -30%
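Counterscreen of the coupled detection system alone, without aldolase: glyceraldehyde-3-phosphate coupling enzymes plus AmpLite Red readout. Compounds at 57.5 uM final, 10 min RT preincubation, 20 min RT reaction, fluorescence 525/598 nm.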
* hit, by the source's call; ? = inconclusive; nt = not tested or not shown; ! = not active in a repeat; [ ] = dose if it differs, or a comment. Unless noted, calls follow the shape of the dose curve; as a rule, active = well fitted curve in the direction sought with a large enough effect; inconclusive = small, poorly fitted or top-dose-only effect, or another doubt; inactive = no such curve, though single readings can be large; an effect the other way counts as inactive or inconclusive. Unless noted, % is scaled to controls: 0 for no effect and ±100 for the full control effect.

SMILES	Tau fibril ThT	Tau fluor cs	Sfp inh	JMJD2E inh	Tau FP inhib	FBPA coupling cs
O=C(/C=C/c1ccc(O)c(O)c1)OCCc1ccccc1	?	11µM*[quencher]	?	20µM*	?	-1
COc1ccccc1NC(=O)CSc1ccc(-c2ccco2)nn1	nt	nt	45µM*	nt	nt	nt
CCOC(=O)C1(C)/C(=N/Nc2ccccc2)C(=O)C(=O)N1c1ccccc1 (stereo unspecified)	18µM*	-28%	14%	-4%	-7%	2
COc1cccc(Cn2c(=O)c(C)nc3cnc(OCc4ccccc4)nc32)c1	nt	nt	-16%	nt	nt	0
Cc1[nH]n2c(=O)cc(-c3ccc(Cl)cc3)nc2c1-c1ccccc1	14µM*	?	nt	nt	-2%	nt
Nc1c(C(=O)OCC2CCCO2)c2nc3ccccc3nc2n1-c1ccc2c(c1)OCCO2 (stereo unspecified)	?	-30%	?	?	5%	-37*
N#CC(=C(/N)Sc1ccccc1N)/C(C#N)=C(/N)Sc1ccccc1N	35µM*	25µM*[quencher]	?	?	nt	0
Cc1cc2ccccc2c(=O)[nH]1	-10%	-8%	13%	?	-2%	1
COCCCNC(=O)c1ccc(Cn2c(=O)c3ccccc3n(Cc3c(C)cc(C)cc3C)c2=O)cc1	7%	5%	nt	nt	-3%	nt
COc1cccc(Nc2ncc3nc(CCc4ccccc4)c(=O)n(Cc4cccs4)c3n2)c1	nt	nt	35%	nt	nt	1
O=C1/C(=C/c2ccccc2)CCCc2ccccc21	?	-17%	-9%	3%	-7%	0
O=S(=O)(Nc1nccs1)c1ccc(Br)cc1	-5%	1%	27%	6%	8%	5
CC[C@@H]1C(c2ccc(F)cc2)=NN(c2ccc(Br)cc2)[C@H]1C(=O)N1CCOC1=O	?	10µM*[quencher]	39%	nt	8%	-3
O=[N+]([O-])c1c(Nc2ccc(O)cc2)cc(Cl)c2nonc12	nt	nt	50µM*	nt	nt	3
C(=N\NC1=Nc2cccc3cccc1c23)/c1cccnc1	2.8µM*	-26%	?	9%	13%	-21
COCCCNC(=O)c1c(N)n(-c2ccc3c(c2)OCO3)c2nc3ccccc3nc12	-13%	-19%	-20%	?	9%	-47*
C/C(=C1/C(=O)N(c2ccc([N+](=O)[O-])cc2)N=C1c1ccccc1)N(C)C	?	?	13%	2%	-3%	-1
O=C1C=C(Nc2ccccc2)c2ccccc2C1=O	?	-19%	2%	-25%	-14%	-49*
CCOC(=O)c1c(Nc2nc(C)c(C(=O)NC)s2)sc(C)c1C	?	-26%	40µM*	?	5%	1
Cc1ccc(S(=O)(=O)/N=C2/C=C(Sc3ncn[nH]3)C(=O)c3ccccc32)c(C)c1	10µM*	?	3.5µM*	8.9µM*	28µM*	-63*
C=CCOc1ccccc1CNc1cccc(F)c1	?	?	5%	6%	9%	-2
Cc1ccc(NC(=S)NNC(=O)c2nn(C)cc2Cl)cc1	-17%	-2%	11%	20µM*	5%	2
Cc1ccc(NC(=O)CN2CCN(C(=O)c3ccco3)CC2)cc1	nt	nt	24%	nt	nt	0
Cc1cc(C)c2c(=O)n(CC(=O)NCCCN3CCOCC3)sc2n1	10µM*	-21%	1.3µM*	?	16µM*	3
CC1=NN(c2ccc([N+](=O)[O-])cc2)C(=O)/C1=C\N(C)C	13µM*	-24%	7%	-5%	1%	0
SMILES	Tau fibril ThT	Tau fluor cs	Sfp inh	JMJD2E inh	Tau FP inhib	FBPA coupling cs
COc1ccc(Oc2ncc3nc(-c4ccc(F)cc4)c(=O)n(CCC#N)c3n2)cc1	nt	nt	2%	nt	nt	-1
CC(C)(C)c1cc(NCc2ccccn2)n2ncc(-c3ccccc3)c2n1	?	10µM*[quencher]	29%	?	11%	-6
O=C(O)c1ccccc1Nc1ccc([N+](=O)[O-])cc1	10µM*	0%	17%	-4%	4%	10
O/N=C/c1ccc2ccccc2n1	nt	-13%	-10%	-5%	-2%	1
CC(C)(C)C1CCc2c(sc3c2C(=O)NC(c2ccco2)N3)C1 (stereo unspecified)	?	-14%	56µM*	?	-3%	1
COc1ccc(Nc2nc(-c3cccc([N+](=O)[O-])c3)nc3ccccc23)cc1	?	3.5µM*[quencher]	8%	5%	?	-3
CC1CCN(S(=O)(=O)c2ccc3c(c2)c(=O)c(C(=O)NCCc2ccccc2)cn3C)CC1	-1%	-19%	nt	nt	-21%	nt
CCOC(=O)c1cnc2ccc(OCC)cc2c1NCc1ccccc1OC	?	-11%	56µM*	4%	-6%	-10
O=C(CC(=O)c1ccccc1)Nc1ccc(Cl)cc1	nt	nt	23%	nt	nt	1
CC(C)c1ccccc1NC(=O)COc1ccc2c(=O)c(Oc3ccc4ccccc4c3)coc2c1	-12%	-11%	8%	-14%	-4%	-2
Nc1ncnc2c1c(I)cn2C1OC(CO)C(O)C1O (stereo unspecified)	-1%	-6%	-5%	0%	-12%	-1

Source: PubChem BioAssay
